Source: PubChem BioAssay (National Center for Advancing Translational Sciences (NCATS))
Epigenetic derep = Quantitative High-Throughput Screen for Regulators of Epigenetic Control; murine LDR cells, GFP reporter derepression, 30 h; Potency, µM (series often up to 53.9 µM), most hits filed as activators; 280,000 tested, 0.2% active; further: nearly all actives have a fitted effect of over 60% in size
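Readout is the number of GFP-expressing murine LDR cells, counted by cytometry following washing. Cells were treated with compound for 30 h at 37 C; the stably integrated CMV-GFP locus is normally silent.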
Vif-APOBEC3G blk = qHTS for Inhibitors of Vif-A3G Interactions: qHTS | DNA dC->dU-editing enzyme APOBEC-3G (Homo sapiens), Q9HC16 | HeLa A3G-eYFP + Vif (tagged APOBEC3G with the HIV-1 protein that degrades it), YFP fluorescence, overnight | Potency, µM (series often up to 46.1 µM), actives largely listed as inhibitors | 410,000 tested, 0.076% active | AID 602310, 2012; further: nearly all actives have a fitted effect of over 60% in size
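Read-out is eYFP fluorescence (Ex 488/Em 500-530) from Vif-expressing HeLa A3G-eYFP cells; more signal means A3G escaped Vif-mediated degradation. Cells plated overnight, compound pinned in, incubated overnight at 37 deg C.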
PINK1 modulator = A Quantitative High throughput Screen to Identify Chemical Modulators of PINK1 Expression; PINK1 immunofluorescence, high-content cytometry, 24 h; Potency, µM (titrated, usually from 76.6 µM), actives largely listed as activators; 410,000 tested, 0.2% active; active means well fitted activation curve with a large enough effect; inconclusive means small, poorly fitted or top-dose-only effect; cell line not stated here; further: nearly all actives have a fitted effect of over 65% in size
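Compound titrations (5 concentrations, 24 h) on a stable cell line; DMSO and CCCP controls. Endpoint: fixed-cell PINK1 immunofluorescence with mitochondrial, cell and nuclear markers, scanned by microplate cytometer.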
Vif-A3F inh = qHTS for Inhibitors of Vif-A3F Interactions: qHTS; HeLa A3F-eYFP + Vif (tagged APOBEC3F with the HIV-1 protein that degrades it), YFP fluorescence increase; Potency, µM (highest dose often 46.1 µM); 390,000 tested, 0.2% active; AID 602313, 2012; further: nearly all actives have a fitted effect of over 65% in size
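HeLa cells stably expressing Vif plus C-terminally eYFP-tagged A3F were seeded, incubated overnight at 37 deg C, dosed with compound, incubated overnight again at 37 deg C. Yellow fluorescence (Ex 488/Em 500-530) reported blocked Vif-mediated A3F-eYFP degradation.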
GLS inhibitor = qHTS for Inhibitors of Glutaminase (GLS). Potency, µM (series often up to 45.5 µM), most hits filed as inhibitors. 410,000 tested, 0.21% active. AID 624170, 2012. GLS enzymatic activity, qHTS titration. Glutaminase kidney isoform, mitochondrial (Homo sapiens), O94925
Target sequence (O94925 whole entry, looked up, canonical isoform): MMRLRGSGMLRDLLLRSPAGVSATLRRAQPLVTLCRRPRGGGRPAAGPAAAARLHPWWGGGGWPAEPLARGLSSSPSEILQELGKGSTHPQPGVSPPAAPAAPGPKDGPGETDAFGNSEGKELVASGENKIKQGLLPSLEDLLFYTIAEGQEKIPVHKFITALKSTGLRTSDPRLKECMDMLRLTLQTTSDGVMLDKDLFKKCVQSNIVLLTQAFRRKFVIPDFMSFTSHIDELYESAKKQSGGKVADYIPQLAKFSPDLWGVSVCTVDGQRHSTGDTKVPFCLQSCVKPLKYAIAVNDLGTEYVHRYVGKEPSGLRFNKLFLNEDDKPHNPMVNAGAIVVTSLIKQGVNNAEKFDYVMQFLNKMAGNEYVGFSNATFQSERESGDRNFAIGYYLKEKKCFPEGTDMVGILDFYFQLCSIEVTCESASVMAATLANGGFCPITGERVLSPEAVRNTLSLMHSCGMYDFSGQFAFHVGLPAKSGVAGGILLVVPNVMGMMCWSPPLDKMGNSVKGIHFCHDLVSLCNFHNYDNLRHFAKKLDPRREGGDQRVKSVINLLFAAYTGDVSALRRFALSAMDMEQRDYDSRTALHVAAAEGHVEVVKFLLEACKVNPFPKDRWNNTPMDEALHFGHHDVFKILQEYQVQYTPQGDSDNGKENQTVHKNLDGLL
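Two-point fluorescence kinetic (t0, 30 min RT) for hKGA; glutamate detected via glutamate oxidase–HRP–Amplex Red. Substrate: 1 mM L-glutamine solution; buffer 45 mM KH2PO4, pH 8.2.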
A number is an active result; . = inactive; ? = inconclusive; / = no result given. An excerpt weighted towards active compounds, which were near 0.7% of everything screened. Unless noted, the call rests on the fitted dose curve; in most records, active means well fitted curve in the direction sought with a large enough effect; inconclusive means small, poorly fitted or top-dose-only effect, or another doubt; inactive means no such curve, though single readings can be large; an effect the other way counts as inactive or inconclusive.

SMILES	Epigenetic derep	Vif-APOBEC3G blk	PINK1 modulator	Vif-A3F inh	GLS inhibitor
Cc1ccc(NC(=O)C(C)OC(=O)c2ccc(NS(=O)(=O)c3ccc(F)c(F)c3)cc2)cc1 (stereo not drawn)	.	.	.	.	.
CCc1ccc(NC(=O)C(C)OC(=O)c2ccc(NS(=O)(=O)c3ccc(C)c([N+](=O)[O-])c3)cc2)cc1 (stereo not drawn)	.	.	44.7µM	.	.
COc1ccccc1-c1ccnc(-n2ncc(C(=O)NCc3cccnc3)c2C)n1	/	/	.	/	/
Cc1ccc(C(=O)NCCc2nnc3n2CCN(Cc2ccnc4ccccc24)CC3)c(C)c1	/	/	.	/	/
CC(C)(C)C1=CC(=Nc2ccccc2N)C=C(C(C)(C)C)C1=O	.	.	.	.	.
C=C1C(=O)CC2=C1[C@](Cc1ccc(F)cc1)(C(=O)OC)N(C(=O)c1ccccc1)C2	/	/	.	/	.
COc1cccc(CNc2ccc3[nH]c(=O)[nH]c3c2)c1OCc1ccccc1	/	.	.	.	15.8µM
Cc1nc(C)c(CC(=O)N2CCOc3ccc(CN4CCOCC4)cc3C2)s1	/	/	.	/	/
COc1ccc2c(c1)-c1nc(-n3ncc(C(=O)NCc4cccc(C)n4)c3C3CC3)ncc1CC2	/	/	.	/	/
O=C(CC1SC(=O)N(c2ccccc2)C1=O)Nc1cccc2ccccc12 (stereo not drawn)	.	.	.	.	10µM
CC(C)C[C@@H](C=O)NC(=O)[C@H](CC(C)C)NC(=O)[C@H](CC(C)C)NC(=O)OCc1ccccc1	1.3µM	/	/	/	/
COc1ccc(CN2CCOc3ccc(C(O)c4cccnc4)cc3C2)c(F)c1 (stereo not drawn)	/	/	.	/	/
CCN(CC)c1ccc(/C=C/c2ccccn2)cc1	/	3.16µM	/	/	/
COc1cc2c(cc1OC)CN(C(=O)[C@@H]1C[C@H](NCc3cn(C)c4ccccc34)CN1C1Cc3ccccc3C1)CC2	/	/	.	/	/
O=C(Nc1ccc(Cl)cc1)Nc1nnc(-c2ccncc2)s1	.	.	7.9µM	.	.
C=C1C(=O)C=C2CN(C(=O)c3ccccc3)[C@@](Cc3ccc(F)cc3)(C(=O)OC)[C@@H]12	.	7.1µM	.	.	.
CC(C)CCN1C(=O)CC(NNC(=O)c2ccc(S(=O)(=O)N3CCCC3)cc2)C1=O (stereo not drawn)	.	.	.	.	.
CCn1cc(CN2CCOc3ccc(C(O)C4CCCCC4)cc3C2)c(C)n1 (stereo not drawn)	/	/	.	/	/
CCN1C(=O)c2cccc3c(NC(=O)c4ccc5c(c4)OCCO5)ccc1c23	22.4µM	.	?	?	.
Cc1nc(-c2ccc(O)c(O)c2)cs1	.	.	.	.	11.2µM
COc1cc(N(C)C)c(OC)cc1/C=C/c1ccnc2ccccc12	/	7.08µM	.	/	/
O=C1C=CC(=O)c2c(O)c(Cl)c(Cl)c(O)c21	.	/	.	/	/
COc1ccccc1NC(=O)c1sc2nc(C)c(C(=O)Nc3ccc(C)cc3C)c(-c3ccco3)c2c1N	8.91µM	.	.	?	.
Cc1cccnc1-c1cccc2c1OC(CNC(=O)C1CCCc3c1[nH]c1ccccc31)C2 (stereo not drawn)	/	/	.	/	/
O=C(NN1C(=O)/C(=C/C=C/c2ccccc2)SC1=S)c1ccncc1	.	?	.	.	.
SMILES	Epigenetic derep	Vif-APOBEC3G blk	PINK1 modulator	Vif-A3F inh	GLS inhibitor
CCOc1ccc(-n2c(-c3ccc(Br)cc3)c[n+]3c2CCCCC3)cc1	.	.	?	.	.
COc1ccc(NC(=O)/C(C#N)=C/c2ccc(C)o2)cc1	.	.	.	?	.
Cc1ccccc1C(=O)N1CC/C(=N/OS(=O)(=O)O)c2ccc(Cl)cc21	/	/	/	/	.
COc1cc(Cl)c(C)cc1N1C(=O)[C@@H]2C[C@H]1CN2Cc1ccccn1	/	/	.	/	/
CCN(CC)CCN(CC)c1ccc(/C=C/c2ccnc3ccccc23)cc1	/	.	.	/	/
Cc1ccc(N2C(=O)CS/C2=C(\C(Cl)=C(Cl)Cl)[N+](=O)[O-])cc1	?	?	.	25µM	.
COc1ccc(NC(=O)/C(C#N)=C\c2ccc(N3CCOCC3)o2)cc1	15.8µM	.	.	?	.
CCOC(=O)CN1C(=O)S/C(=C/c2ccc(N3CCCCC3)o2)C1=O	?	.	.	32µM	.
CCN(CC)c1ccc(/C=C/c2ccnc3ccccc23)cc1	/	11.2µM	.	/	/
CN(C)c1ccc(/C=C/c2ccnc3ccc(-c4ccccc4)cc23)cc1	/	7.08µM	.	/	/
O=C1C=CC(=O)c2c(O)c(CO)c(CO)c(O)c21	/	.	.	.	3.55µM
O=C(Nc1ccc(F)cc1)Nc1nnc(-c2ccncc2)s1	.	.	.	.	.
CCOc1ccc(-n2c(-c3ccc(OC)cc3)c[n+]3c2CCCCC3)cc1	.	.	15.8µM	.	.
COC(=O)CN1C(=O)S/C(=C/c2ccc(N3CCCCC3)o2)C1=O	?	.	8.9µM	?	.
CC(=O)C(=Cc1cccc(C#N)c1)C(=O)c1ccccc1	/	?	.	/	11µM
CN(C)c1ccc(/C=C/c2ccnc3c(Cl)cccc23)cc1	/	3.55µM	/	/	/
Cc1ccc2nc(-c3ccc(O)c(O)c3)cn2c1	/	.	?	.	20µM
Cc1ccc(NC(=O)Nc2nnc(-c3ccncc3)s2)cc1C	.	.	16µM	.	.
COc1ccccc1-c1ccc(C(=O)NCCN2CCOCC2)c(N2CCN(c3ccccc3F)CC2)n1	/	/	.	/	/
Cc1ccc(-c2nc(SCC(=O)Nc3cc(S(=O)(=O)N4CCCCC4)ccc3Cl)n[nH]2)cc1	.	.	31.6µM	.	.
CC(C)NC(=O)c1cn([C@H]2CC[C@@H](NC(=O)/C=C/c3cccs3)CC2)nn1	/	/	.	/	/
CCOc1ccc(Nc2oc(/C=C/c3ccc(OC)c(OC)c3)nc2C#N)cc1	31.6µM	.	.	.	.
O=C(NN1C(=O)/C(=C/C=C/c2ccco2)SC1=S)c1ccncc1	.	.	.	.	7.94µM
O=C(N/N=C/C=C/c1ccco1)c1ccncc1	.	.	.	11.2µM	.
CC(=O)C(=Cc1ccc(Cl)cc1)C(=O)c1ccccc1	/	.	.	/	.
SMILES	Epigenetic derep	Vif-APOBEC3G blk	PINK1 modulator	Vif-A3F inh	GLS inhibitor
COc1cccc(CN2CCC(n3cc(C(=O)N4CCCCC4)nn3)CC2)c1OC	/	/	.	/	/
Cc1ccc(C(=O)Nc2cccc(-c3nc(CNC(=O)c4cccc(N(C)C)c4)c(C)o3)c2)s1	/	/	.	/	/
CCc1ccc(NC(=O)/C(C#N)=C/c2cc3ccc(C)cc3nc2N2CCOCC2)cc1	?	.	?	7.94µM	.
O=c1oc2ccccc2c2oc3cc(O)c(O)cc3c12	.	.	.	?	2.82µM
CC(C)N1C[C@@H](Sc2ccccn2)C[C@H]1C(=O)Nc1ccc2c(c1)Nc1ccccc1CC2	/	/	.	/	/
N#C/C(=C/c1ccc(N2CCOCC2)o1)C(=O)NC1CCCCC1	.	11.2µM	.	22.4µM	.
